The text below walks through data of PubChem BioAssay.

Results filed as inconclusive are left out. For part of these data: Results with a measured potency or affinity are listed apart. Active and inactive are the calls of the source.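 How the source made its calls, unless noted: active means thallium flux through the channel raised or lowered by more than 3 SD from vehicle-only wells, actives on both sides; inactive means the rest.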

Assay [1] concerns Neuropilin-2 / VEGF-C interaction (human). Nature of the assay: small molecules blocking Neuropilin-2/VEGF-C interaction – biochemical, microplate binding format, z-score (AID 743281; call rule not given here). The conditions noted are these: microplate NRP2/VEGF-C binding assay; stronger effect = lower value.
The nature of assay [2]: viability loss in pontine glioma line – cell-based, JHH-DIPG-1, MIPE4.0, CellTiter-Glo, qHTS, dose response (AID 1347062; cut-off not given, nearly all actives have AC50 up to about 27 µM;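 on AC50: cells exposed to compound for two days before readout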). The conditions noted are these: JHH-DIPG-1 viability, CellTiter-Glo ATP luminescence.
Assay [3] in a line: growth inhibition of DIPG cells – cell-based, MIPE4.0 library, CellTiter-Glo luminescence, qHTS (AID 1347066; cut-off not given, nearly all actives have AC50 up to about 30 µM;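 further: cells exposed to compound for 48 hours before readout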). The settings on record: SU-DIPG-VI viability, CellTiter-Glo ATP luminescence. For orientation: In ATP-based viability assays light output follows the ATP content of the culture.
Assay [4] has as its system F380Y/beta1. In words: BK channel mutant inhibitors and activators – cell-based, U2OS BacMam, thallium flux, beta subunits, selectivity assay, profiling panel (AID 1259406).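 Further: initial slope of Thallos dye fluorescence rise after thallium is added; log ratio against the mean of 0.3% DMSO vehicle wells on the same plate.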 The settings on record: U2OS BacMam BK variants, at 30 µM.
Assay [5] concerns F380Y/beta4. The description is as above. The conditions noted are these: U2OS BacMam BK variants, at 30 µM.
The subject of assay [6] is R275C/beta4. The assay is described as above. The settings on record: U2OS BacMam BK variants, at 30 µM.
Assay [7] relates to R275C/Slo1WT/beta2. Described as above. The conditions noted are these: U2OS BacMam BK variants, at 30 µM.
Assay [8] is described as follows: compounds altering circadian rhythm period length – cell-based, LOPAC library, luminescence reporter (AID 2774; call rule not given here;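 further: values are relative to mean of DMSO wells on each plate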). The settings on record: circadian reporter cells, at 7 µM, actives lie on both sides.
The subject of assay [9] is Hepatitis C virus NS3 helicase. In words: blockers of NS3h binding to ssDNA – biochemical, fluorescence polarization, LOPAC1280 library, primary screen (AID 687035; in the data active means inhibition above about 37%). The conditions noted are these: Purified HCV NS3 helicase, Cy5-dT15 ssDNA binding fluorescence polarization; stronger effect = higher value; concentration not given here. On the technique in general: In fluorescence polarisation assays a small probe gives low polarisation when free and higher when bound to something large.

Assay [10] can be described thus: compounds altering Cy5-DNA-NS3h complex signal – biochemical, LOPAC1280, artefact control for HCV NS3 helicase inhibitor project (AID 687037; call rule not given here). The settings on record: Cy5-DNA-NS3h complex fluorescence interference counterscreen. (Counterscreens check selectivity or assay interference.)
A short description of assay [11]: blockers of cellular phospholipid synthesis – cell-based, LOPAC library, screen 4, primary screen (AID 1347384; call rule not given here). The settings on record: animal cells, phospholipid biosynthesis inhibition screen; at 10 µM.
The nature of assay [12]: blockers of polyQ-driven CASP3 activation – cell-based (AID 1583). The settings on record: polyglutamine-induced caspase-3 activation, cell assay; stronger effect = higher value;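 tested at 10 µM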.
A short description of assay [13]: yeast 75Q aggregation reduction – 75Q-TubU reporter (AID 1593). The settings on record: Yeast 75Q polyglutamine aggregation reporter.
Assay [14] in a line: restoration of touch response, mutant HTT neurons – whole organism, C. elegans mechanosensory neurons, N-terminal huntingtin (AID 1599). The settings on record: C. elegans polyQ-huntingtin mechanosensory neurons, stronger effect = higher value.
A short description of assay [15]: blockers of cytochrome c efflux from mitochondria – biochemical, purified mitochondria (AID 1603).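 Further: mouse liver mitochondria challenged with calcium chloride; signal normalized to the plate average as 100%.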 The conditions noted are these: stronger effect = lower value.
Assay [16] is described as follows: polyglutamine aggregate formation blockers (AID 1604). The conditions noted are these: polyglutamine-induced protein aggregation inhibition assay; stronger effect = higher value; tested at 2.5 µM.
Assay [17] in a line: glutamate transport activators, MN-1 cells, MN-1 cell line (AID 1612).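 Further: tested at 1 µM final; 0% = mean of DMSO vehicle wells on each plate; positive means more glutamate uptake than control and negative means less.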 The conditions noted are these: MN-1 motor neuron cells, stronger effect = higher value.
A short description of assay [18]: 75Q-TubH aggregate inhibition, S. cerevisiae, yeast (AID 1616). The conditions noted are these: S. cerevisiae 75Q-TubH polyglutamine aggregation suppression; stronger effect = higher value.
Assay [19] can be described thus: compounds altering viability of human ES cells (AID 493140; call rule not given here;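 further: cells exposed to compounds for four days before counting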). The settings on record: human embryonic stem cell survival screen; stronger effect = higher value.
A short description of assay [20]: compounds altering HSF1 focus formation in cells – imaging, Selleck Cancer Library (AID 1347162; in the data active means plate-normalised HSF1 focus index below about 0.46). The settings on record: human cells, HSF1 nuclear foci imaging, at 10 µM; SSMD: measured here: HSF1 foci SSMD mean; cell count: measured here: cell number; plate-normalised HSF1 focus index: stronger effect = lower value.

Regarding `OC[C@H]1O[C@@H](Oc2cc(O)cc(/C=C/c3ccc(O)cc3)c2)[C@H](O)[C@@H](O)[C@@H]1O`, in assay [1], the z-score is 0.265 (inactive). For the same compound, the result in assay [2] and in assay [3] was inactive. In addition, the log fold change Tl+ flux in assay [4] is -0.0141 (inactive); in [5] it was -0.0711 (inactive); in [6], 0.00405 (inactive); in assay [7], 0.104 (active).
For `C=CC1=C(C(=O)O)N2C(=O)[C@@H](NC(=O)/C(=N\O)c3csc(N)n3)[C@H]2SC1` (stereo in doubt), the compound was classed as inactive in assay [1], in [2] and in [3].
Turning to `CC(=O)O[C@]1(C(C)=O)CC[C@H]2[C@@H]3C[C@H](C)C4=CC(=O)CC[C@]4(C)[C@H]3CC[C@@]21C`, the compound was called inactive in assay [2] and in assay [3]. Besides, the log fold change Tl+ flux in assay [4] is 0.0192 (inactive); in assay [5] it was -0.000109 (inactive); in [6] it was 0.0252 (inactive); in assay [7], 0.0102 (inactive).
The inhibition is the drop in the measured response relative to a control, in per cent. As for `CN=C(N)NCCC[C@H](N)C(=O)O`, in assay [8], the period change is -0.035 h (inactive). Further, the inhibition in [9] was 0% (inactive). The fluorescence ratio (interference) in [10] is 1 (inactive). Moreover, the z-score in assay [1] is -0.991 (inactive). For the same compound, the outcome in assay [11] was inactive.
In the case of `CC(=O)OCC(=O)[C@@]1(O)CC[C@H]2[C@@H]3C[C@H](C)C4=CC(=O)C=C[C@]4(C)[C@H]3[C@@H](O)C[C@@]21C`, the log fold change Tl+ flux in assay [4] was 0.0602 (inactive); in assay [5] it was 0.0393 (inactive); in assay [6], 0.0801 (inactive); in assay [7], 0.0333 (inactive).
As for `C#C[C@]1(OC(C)=O)CC[C@H]2[C@@H]3CCC4=CC(=O)CC[C@@H]4[C@H]3CC[C@@]21C`, the log fold change Tl+ flux was 0.0384 (inactive) in assay [4], -0.176 (active) in assay [5], -0.14 (active) in assay [6] and -0.0421 (inactive) in [7].
For `CCCc1nc(C(C)(C)O)c(C(=O)OCc2oc(=O)oc2C)n1Cc1ccc(-c2ccccc2-c2nn[nH]n2)cc1`, the compound was classed as inactive in assay [1].
For `CC(=O)N=c1sc(S(N)(=O)=O)nn1C`, the inhibition in [12] came to 0.15%. In assay [13], the score turned out to be 0.84. The rescue above control in assay [14] was -0.14. Also, in assay [15], the cytochrome c release ratio turned out to be 0.55. This compound showed an inhibition of aggregation in assay [16] of 49.4%. In [17], the glutamate uptake change was -1.05%. In [18], this compound registered an aggregation suppression score of 1.33. Also, in assay [19], the survival is 5.08 (inactive). Further, the log fold change Tl+ flux is -0.0785 (inactive) in assay [4], 0.0268 (inactive) in assay [5], -0.0118 (inactive) in assay [6] and -0.0121 (inactive) in [7].
Regarding `Cn1cc[nH]c1=S`, the inhibition in assay [12] stood at 14.9%. The score in assay [13] was 1.43. Besides, the rescue above control in [14] was -4.12. Further, the cytochrome c release ratio in [15] was 1.1. The same compound had an inhibition of aggregation in assay [16] of 48%. In addition, the glutamate uptake change in assay [17] is -2.61%. The aggregation suppression score in [18] was 1.46. Also, the survival in [19] is 1.42 (inactive). Moreover, the log fold change Tl+ flux in assay [4] was -0.0456 (inactive); in assay [5], 0.0112 (inactive); in [6] it was 0.0185 (inactive); in assay [7], 0.019 (inactive).
For orientation: AC50 means the concentration at which the activity in the assay is half-maximal. For `C[C@H](CCC(=O)O)[C@H]1CC[C@H]2[C@@H]3[C@@H](O)C[C@@H]4C[C@H](O)CC[C@]4(C)[C@H]3CC[C@]12C`, the survival in assay [19] is 4.92 (inactive). In assay [2], the AC50 was 20.9 µM (active). The outcome in assay [3] was inactive. For the same compound, the log fold change Tl+ flux in [4] was 0.0488 (inactive); in assay [5], 0.0547 (inactive); in [6], -0.0188 (inactive); in [7], -0.0131 (inactive).
Consider `CCCC1O[C@@H]2C[C@H]3[C@@H]4CCC5=CC(=O)C=C[C@]5(C)[C@H]4[C@@H](O)C[C@]3(C)[C@]2(C(=O)CO)O1` (stereo not given in full), for which the period change in assay [8] was -0.26 h (inactive). In [19], the survival is 0.833 (inactive). For the same compound, the inhibition in [9] was -5% (inactive). The fluorescence ratio (interference) in [10] was 0.9 (inactive). Further, in assay [11], the outcome was inactive. The log fold change Tl+ flux is 0.126 (active) in [4], 0.0417 (inactive) in assay [5], 0.1 (inactive) in assay [6] and -0.0145 (inactive) in [7].
Consider `CC(CCc1ccccc1)NCC(O)c1ccc(O)c(C(N)=O)c1` (stereo not given), for which the inhibition was 1.38% in assay [12] and -4% (inactive) in [9]. The compound further came in with a score in assay [13] of 1.61. In assay [14], this compound showed a rescue above control of 19.4. The cytochrome c release ratio in [15] amounted to 0.72. The inhibition of aggregation in assay [16] is 83.1%. Besides, in assay [17], the glutamate uptake change was -2.28%. Further, the aggregation suppression score in assay [18] was found to be 1.14. In addition, the period change in assay [8] was -0.45 h (inactive). Besides, the survival in assay [19] was 19.1 (inactive). Besides, the fluorescence ratio (interference) in assay [10] was 1 (inactive). The call in [11] was inactive. Moreover, the log fold change Tl+ flux in [4] was 0.0226 (inactive); in assay [5], 0.0997 (inactive); in assay [6], 0.0314 (inactive); in assay [7], -0.0367 (inactive).
As to `Cc1ccc(N(CC2=NCCN2)c2cccc(O)c2)cc1`, the inhibition is 0.92% in assay [12] and -6% (inactive) in [9]. Further, the score in assay [13] worked out at 1.23. Besides, the rescue above control in assay [14] is -6.1. Moreover, the cytochrome c release ratio in assay [15] stood at 0.77. The inhibition of aggregation in assay [16] worked out at 56.3%. The glutamate uptake change in [17] was -12.3%. This compound displayed an aggregation suppression score in assay [18] of 1.42. Moreover, in assay [8], the period change was -0.015 h (inactive). Moreover, the survival in assay [19] was 15.2 (inactive). In addition, the fluorescence ratio (interference) in assay [10] was 0.9 (inactive). The call in assay [2], in assay [3] and in assay [11] was inactive.
For `CCC(=O)OCC(=O)[C@@]1(OC(=O)CC)[C@@H](C)C[C@H]2[C@@H]3CCC4=CC(=O)C=C[C@]4(C)[C@@]3(Cl)[C@@H](O)C[C@@]21C`, the log fold change Tl+ flux in assay [4] is -0.203 (active); in assay [5] it was -0.237 (active); in assay [6], 0.0199 (inactive); in assay [7], -0.0376 (inactive).
On to `CC1(C)S[C@@H]2[C@H](NC(=O)[C@H](N)c3ccc(O)cc3)C(=O)N2[C@H]1C(=O)O`, for which, in [19], the survival is 6.33 (inactive). The log fold change Tl+ flux in assay [4] is 0.0448 (inactive); in [5], -0.0174 (inactive); in [6] it was 0.0282 (inactive); in [7] it was 0.0404 (inactive).
In the same order, the values of `C#C[C@]1(O)CC[C@H]2[C@@H]3CCC4=CC(=O)CC[C@@H]4[C@H]3CC[C@@]21C` are 14.7 (inactive), 0.0886 (inactive), 0.0669 (inactive), -0.0715 (inactive) and -0.0385 (inactive).
Regarding `Nc1ccn([C@@H]2O[C@H](CO)[C@@H](O)C2O)c(=O)n1` (stereo not given in full), the z-score in assay [1] is 0.042 (inactive). For the same compound, the result in assay [2] was inactive. Also, in assay [20], the SSMD was -7.27, the cell count stood at 7440 and the plate-normalised HSF1 focus index was 0.739 (inactive). Besides, in assay [11], the call was inactive.
